aSyn UTR act: Activators via SNCA 5'UTR binding, MLPCN; alpha-synuclein 5'UTR reporter, activators screen; activity score, % (tested at 7.5 µM), hits read low; actives 7.1% (n = 300,000); in the data active means activity score below about -60%
Of the large screens only hits and unclear results are named; the others gave an inactive call. These entries were drawn from the full list.

C/C(=N\NC(=O)c1ccc(Cl)cc1)c1cccnc1	aSyn UTR act -92
O=C(Nc1cccc(C(F)(F)F)c1)Nc1ccc(N2CCCC2)c(S(=O)(=O)Nc2ccccc2Cl)c1	none
COc1ccc(C(=O)Nc2ccc3c(c2)OCCO3)cc1[N+](=O)[O-]	aSyn UTR act -94
Clc1ccccc1/C=N/NC1=Nc2cccc3cccc1c23	aSyn UTR act -230
CC(C)c1cccc(C(C)C)c1NC(=O)CCl	aSyn UTR act -76
N=c1oc2cc(O)ccc2cc1C(=O)Nc1nc2ccccc2s1	aSyn UTR act -188
COc1ccc(C(=O)Nc2sc(C)c(-c3ccccc3)c2C#N)cc1OC	aSyn UTR act -92
N/C(=N\OC(=O)c1ccc(Cl)cc1[N+](=O)[O-])c1cccnc1	aSyn UTR act -104
CC(=O)c1cccc(NC(=S)NC(=O)c2ccc(Cl)cc2)c1	aSyn UTR act -131
c1ccc(CCSc2ncnc3nc[nH]c23)cc1	aSyn UTR act -75
N/C(=N\OC(=O)c1cc(Br)ccc1Cl)c1cccnc1	aSyn UTR act -215
Cc1c(NC(=O)c2ccc3nsnc3c2)cccc1[N+](=O)[O-]	aSyn UTR act -68
Cc1cc(C(=O)CS(=O)(=O)c2ccc(F)cc2)cc(C)c1O	aSyn UTR act -80
N/C(=N\OC(=O)C1CCCCC1)c1ccc(Cl)cc1	aSyn UTR act -138
CCOc1ccc(-c2nc(-c3ccccc3)no2)cc1OCC	aSyn UTR act -137
CC[C@@H](C(=O)[C@@H](C)[C@@H](O)[C@H](C)CCc1ccc(C)c(O)c1C(=O)O)[C@H]1O[C@](CC)([C@H]2CC[C@](O)(CC)[C@H](C)O2)C[C@@H]1C	none
O=C(Cc1ccccn1)c1ccc(Cl)cc1	aSyn UTR act -164
CCOc1ccc(NC(=S)c2ccncc2)cc1	aSyn UTR act -110
O=C(Cc1cccs1)Nc1nnc(-c2ccc(F)cc2)s1	aSyn UTR act -76
Cc1cc2nc(SCCN3CCCC3)[nH]c2cc1C	aSyn UTR act -67.7
COc1ccc2nc(C)cc(SCC(=O)N/N=C/c3ccc(O)cc3O)c2c1	none
COc1ccc(/C=C2\SC(=O)N(CCNC(=O)Cc3coc4cc(OC)ccc34)C2=O)cc1	aSyn UTR act -70
Cc1ccc2c(c1)OC(c1ccc3c(c1)OCCO3)CC2=O (stereo not drawn)	aSyn UTR act -151.0
CC(C)(C)c1csc(N/N=C/c2ccc(O)cc2)n1	aSyn UTR act -165
Clc1ccc(-n2ncc3c(N4CCCCCC4)ncnc32)cc1	none
CCOC(=O)Cc1ccc2sc(-c3ccccc3)nc2c1	aSyn UTR act -82
Cc1cc(C)nc(NC(=O)/C=C/c2cccs2)c1	aSyn UTR act -155
COc1ccc(-c2cc3nc4n(c(=O)c3s2)CCC4)cc1	none
C=CCN1C(=O)C(=O)N(Cc2nc3ccccc3s2)C1=O	aSyn UTR act -117.6
Cc1cc(-c2ccccc2)nc(N/N=C/c2ccccc2)n1	aSyn UTR act -110
S=C(Nc1ccc2nccnc2c1)N1CCCC1	aSyn UTR act -86.7
CC(C)CC(=O)Nc1cccc(-c2cn3ccsc3n2)c1	aSyn UTR act -126.0
c1cncc(Nc2nc(-c3cccnc3)cs2)c1	aSyn UTR act -72
O=C(C#Cc1ccccc1)c1ccc([N+](=O)[O-])cc1	aSyn UTR act -95.4
COc1ccc(CCNC(=O)c2cc(COc3c(C)cccc3C)on2)c(OC)c1	aSyn UTR act -91.2
NC(=O)N/N=C/c1ccc(OCc2cccc(Cl)c2)cc1	aSyn UTR act -73
COc1cc(NC(=O)C/C(C)=N/NC(=O)c2cccs2)c(OC)cc1Cl	aSyn UTR act -153
CCc1nc2c(c(=O)c3ccccc3n2C)c(=O)n1CCc1ccc(OC)cc1	none
N#Cc1ccc(-c2ccc(OCC3CNC(=O)O3)cc2)cc1 (stereo not drawn)	aSyn UTR act -74.7
CCOc1ccc(C(=O)Nc2nc(C)c(C(=O)OC)s2)cc1	aSyn UTR act -97.4
CNC(C)C#Cc1ccc2c(=O)c3cc(C)c(C)cc3oc2c1 (stereo not drawn)	aSyn UTR act -227
c1ccc(CNc2ncnc3c2oc2ccccc23)nc1	aSyn UTR act -171
Cn1c(SCc2ccc(F)cc2)nnc1-c1cccs1	aSyn UTR act -108
CC(C)c1ccc(/C=C2\SC(=S)N(CCC(=O)NCCCn3ccnc3)C2=O)cc1	none
O=C(NCCc1cccs1)C1CC(c2ccc([N+](=O)[O-])cc2)=NO1 (stereo not drawn)	aSyn UTR act -157
COc1ccc(/C=N/NC(=O)c2ccn[nH]2)cc1CSc1ccccn1	aSyn UTR act -67
COCC(=O)Nc1nc(-c2ccc(-c3ccccc3)cc2)cs1	aSyn UTR act -220.3
Cn1c(CNc2ccc(Br)cc2)nc2ccccc21	aSyn UTR act -172
O=C(Nc1ccc(Cl)cc1)c1ccc(-c2ccccn2)s1	aSyn UTR act -170.1
Brc1ccc(-c2csc(/N=C/N3CCCC3)n2)cc1	aSyn UTR act -94
CCc1ccc(-c2csc(NC(=O)C3=NN(c4ccccc4)C(=O)CC3)n2)cc1	aSyn UTR act -96.7
O=C(O)c1ccc(NC(=S)NC(=O)c2ccc3ccccc3c2)cc1	aSyn UTR act -64
Cc1cc(C)c(C(=O)CN2C(=O)NC3(CCCCCC3)C2=O)cc1C	aSyn UTR act -72
COc1cc(-c2noc(C)c2C#Cc2ccc(N)cc2)cc(OC)c1OC	none
